HepG2 viability – qHTS for Inhibitors of TGF-b: Cytotox Counterscreen | AID 588856, 2011 | Potency, µM (top dose mostly 46.1 µM), most hits filed as cytotoxic | HepG2 CAGA-GFP viability, ATP luminescence, 18 h | 410,000 compounds, 0.76% hits
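HepG2 CAGA-GFP cells (1000/well, DMEM with 1% FBS) received compound, then TGF-beta at 500 pg/mL final, and were incubated 18 hours at 37 degrees C. Viability was read by CellTiter-Glo luminescence. Media-only wells were set as complete cell-killing and DMSO as no toxicity.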
IL1B secr inh – qHTS for Inhibitors of Inflammasome Signaling: IL-1-beta AlphaLISA Primary Screen. 360,000 compounds, 4.7% hits. AID 743279, 2014. THP-1 LPS/ATP IL-1B secretion, AlphaLISA, 16 h; active compounds read low. activity change, % at 57.5 µM; in the data active = activity change below about -50%; inconclusive = mostly about -30% to -49%
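Secreted IL-1B measured by AlphaLISA bead assay after 16 h compound exposure of THP-1 cells; compounds (final up to 57.5 uM) added 1 h before LPS (250 ng/mL) and ATP (1.25 mM) stimulation; lower signal means less secretion.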
TDP1 cell noCPT – qHTS for Inhibitors of human tyrosyl-DNA phosphodiesterase 1 (TDP1): qHTS in cells in absence of CPT | 420,000 compounds, 15% hits | DT40 Tdp1-/- hTDP1 cells, no CPT, ATP luminescence, 48 h | Potency, µM (highest dose often 46.2 µM), usual class: inhibitors; also: nearly all actives have a fitted effect of over 55% in size
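No-CPT arm: Tdp1-/-;hTDP1 DT40 cells (400/well) plus compounds, incubated ≥48 hr at 37 °C. Readout CellTiter-Glo luminescence.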
TDP1 inh – qHTS Assay for Inhibitors of Tyrosyl-DNA Phosphodiesterase (TDP1). Tyrosyl-DNA phosphodiesterase 1 (Homo sapiens), Q9NUW8. 350,000 compounds, 0.28% hits. Potency, µM (highest dose often 130 µM), usual class: inhibitors. AID 485290, 2010. recombinant TDP1, AlphaScreen DNA substrate cleavage; also: nearly all actives have a fitted effect of over 40% in size
Target sequence (Q9NUW8 whole entry, looked up): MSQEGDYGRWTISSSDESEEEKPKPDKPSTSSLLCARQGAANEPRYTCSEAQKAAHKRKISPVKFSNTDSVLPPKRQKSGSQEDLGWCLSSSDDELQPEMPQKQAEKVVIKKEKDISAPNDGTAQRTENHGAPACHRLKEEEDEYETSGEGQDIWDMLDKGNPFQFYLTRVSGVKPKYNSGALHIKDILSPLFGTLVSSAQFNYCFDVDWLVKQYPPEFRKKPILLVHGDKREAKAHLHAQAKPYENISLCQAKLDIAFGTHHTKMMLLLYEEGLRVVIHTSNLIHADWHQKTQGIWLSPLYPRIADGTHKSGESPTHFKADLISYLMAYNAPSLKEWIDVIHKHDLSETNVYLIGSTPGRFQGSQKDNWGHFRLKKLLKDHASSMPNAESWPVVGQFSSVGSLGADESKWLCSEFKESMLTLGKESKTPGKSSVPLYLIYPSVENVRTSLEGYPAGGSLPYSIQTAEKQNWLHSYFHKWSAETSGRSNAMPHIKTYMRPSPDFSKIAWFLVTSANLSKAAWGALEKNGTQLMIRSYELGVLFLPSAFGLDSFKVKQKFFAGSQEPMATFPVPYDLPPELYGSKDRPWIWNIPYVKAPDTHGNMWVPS
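Recombinant human Tdp1 (E. coli-expressed, 1 nM final) preincubated with compounds 15 min at room temperature, then 5'-biotin/3'-phosphotyrosine-FITC DNA substrate (15 nM final) added for 5 min. AlphaScreen beads (10 ug/ml final) added 10 min; cleavage lowers signal.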
TDP1 cell CPT – qHTS for Inhibitors of human tyrosyl-DNA phosphodiesterase 1 (TDP1): qHTS in cells in presence of CPT; chicken DT40 Tdp1-/-;hTDP1 cells + 20 nM CPT, ATP luminescence, 48 h; Potency, µM (top dose mostly 46.2 µM), actives largely listed as inhibitors; 420,000 compounds, 12% hits; AID 686979, 2013; also: nearly all actives have a fitted effect of over 55% in size
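Chicken DT40 Tdp1-/- cells complemented with human TDP1, 400 cells/well, exposed to compounds plus 20 nM camptothecin for at least 48 h at 37 C; viability read as ATP content by CellTiter-Glo luminescence.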
TGFb inhibitor – qHTS for Inhibitors of TGF-b; 410,000 compounds, 1.2% hits; AID 588855, 2011; HepG2 CAGA-GFP TGF-b/SMAD3 reporter, GFP fluorescence, 18 h; TGF-beta stimulated, 500 pg/mL final; Potency, µM (doses to about 46.1 µM), most hits filed as inhibitors; also: nearly all actives have a fitted effect of over 65% in size
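GFP signal (ex488/em500-530) from TGF-beta-stimulated HEPG2 CAGA-GFP cells, 500 pg/mL final, 18 h at 37 degrees C in DMEM plus 1% FBS, normalized to unstimulated and DMSO-stimulated controls.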
Large screens that a line does not name were inactive; ! = not active in a repeat. In the library only some 19% were active in any assay of this set; here they are far more common. Unless noted, calls follow the shape of the dose curve; as a rule, active = well fitted curve in the direction sought with a large enough effect; inconclusive = small, poorly fitted or top-dose-only effect, or another doubt; inactive = no such curve, though single readings can be large; an effect the other way counts as inactive or inconclusive.

Cc1cccc(NC(=O)CCS(=O)(=O)c2cc3c(cc2Cl)NC(=O)CO3)c1	TDP1 cell noCPT inconclusive, TDP1 cell CPT 18µM
Cc1ccc(C(=O)c2cc3c(cc2[N+](=O)[O-])OCCO3)cc1	IL1B secr inh inconclusive, TDP1 cell noCPT inconclusive
Cc1ccsc1C1Cc2c(C(=O)NCc3cccnc3)c(=O)cc(C)n2-c2ccccc2S1 (configuration not stated)	none (no result: HepG2 viability, IL1B secr inh, TDP1 inh, TGFb inhibitor)
Cc1cc(Br)cn2c(Cc3ccsc3)c(C3CCCCC3)nc12	TDP1 cell noCPT inconclusive, TDP1 cell CPT inconclusive (no result: TDP1 inh)
Cc1ccc(S(=O)(=O)Cc2ccc(C(=O)NC3CCCCCC3)o2)cc1	TDP1 cell noCPT inconclusive, TDP1 cell CPT inconclusive
Cc1ccc(Cl)cc1N1CCN(C(=O)c2nn(C)c3c2CS(=O)(=O)c2ccccc2-3)CC1	TDP1 cell noCPT 12µM, TDP1 cell CPT 21µM (no result: IL1B secr inh)
CN(/N=C/c1cc(Br)cc(Br)c1O)c1cccc(C(F)(F)F)n1	HepG2 viability 3.2µM, TDP1 cell noCPT 16µM, TDP1 cell CPT 7.3µM, TGFb inhibitor inconclusive (no result: TDP1 inh)
Cc1cccc(Cn2c(-c3ccc[nH]c3=O)nc3ccccc32)c1	TDP1 cell noCPT 21µM, TDP1 cell CPT inconclusive (no result: TDP1 inh)
COCCCNC(=O)CSc1c2c(nc3ccc(Cl)cc13)CCCC2	IL1B secr inh -155, TDP1 cell noCPT inconclusive, TDP1 cell CPT inconclusive, TGFb inhibitor 13µM!
Cc1ccc(CN2CCN(Cc3cccc(-n4cccn4)c3)CC2CCO)cc1 (configuration not stated)	TDP1 cell noCPT inconclusive, TDP1 cell CPT 11.6µM
COc1ccc(N(Cc2cccs2)C(=O)c2ccc(OC)c(Cl)c2)cc1	TDP1 cell noCPT inconclusive, TDP1 cell CPT inconclusive (no result: IL1B secr inh)
CCc1cc2c(cc3c(=O)n(CC(=O)NC4CCC(C)CC4)ncn32)s1 (configuration not stated)	TDP1 cell noCPT inconclusive, TDP1 cell CPT inconclusive (no result: IL1B secr inh)
COC(=O)c1ccc(N(CC(=O)NC2CCCC2)C(=O)c2ccc(C)s2)cc1	none (no result: TDP1 inh)
COc1ccccc1OCc1n[nH]c(=S)n1Cc1ccccc1	none
CCCN(CCC)S(=O)(=O)c1ccc(Cl)c(OC)c1	TDP1 cell noCPT 13µM, TDP1 cell CPT inconclusive
COC(=O)c1ccn(-c2nc(-c3ccc(Cl)cc3)cc(C(F)(F)F)n2)n1	TDP1 cell noCPT inconclusive, TDP1 cell CPT inconclusive (no result: IL1B secr inh)
Cc1ccc(S(=O)(=O)Nc2cccc(C(=O)N3CCOCC3)c2)c(C)c1NS(C)(=O)=O	none
CN(Cc1nc(-c2ccc(Cl)cc2)no1)S(=O)(=O)c1ccccc1	TDP1 cell noCPT inconclusive, TDP1 cell CPT inconclusive (no result: IL1B secr inh)
Cc1cccc(C)c1-n1ncc(C(=O)NCc2ccc3c(c2)OCO3)c1C1CCN(C(=O)OC(C)(C)C)CC1	TDP1 cell noCPT 15µM, TDP1 cell CPT inconclusive (no result: IL1B secr inh)
CCOC(=O)COc1ccc(-c2nnn(CC(=O)Nc3ccccc3)n2)cc1	TGFb inhibitor inconclusive (no result: IL1B secr inh)
CC(=O)c1cccc(NC(=O)CSc2ccc(-c3sc(C)nc3C)nn2)c1	TDP1 cell noCPT 23µM, TDP1 cell CPT 21µM
COc1ccc(-c2cnc(C)o2)cc1S(=O)(=O)Nc1cccc(C(F)(F)F)c1	TDP1 cell noCPT inconclusive, TDP1 cell CPT inconclusive (no result: IL1B secr inh)
N#Cc1cc2c(nc1SCc1ccccc1)CCC2	none
Nc1ccc(-c2cc3ccccc3[nH]2)cc1	TGFb inhibitor inconclusive (no result: IL1B secr inh, TDP1 inh)

Screening results: PubChem BioAssay, National Center for Advancing Translational Sciences (NCATS)
